Mtb FBA inh: Mtb fructose-bisphosphate aldolase inhibition | inhibition, % at 1 µM | actives 2.3% (n = 360,000) | purified M. tuberculosis FBA, fluorescence read-out | P9WQA3;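 further: 0% = vehicle and 100% = reference inhibitor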
Autofluor counter: compound fluorescence in toxin protease inhibitor counterscreen. compound autofluorescence counterscreen, microsphere flow cytometry; hits give high values. fluorescence intensity (test concentration not listed). actives 3.1% (n = 360,000). AID 624483; in the data active means fluorescence intensity above about 16000; inconclusive means no clear call, values can overlap the other calls
GDH-TPI counter-1: counter-screen for M. tuberculosis FBA inhibitors: GDH-TPI coupled enzymes; GDH-TPI coupled enzyme counterscreen, NADH absorbance; actives 1.2% (n = 360,000); inhibition, % at 4.8 µM; in the data active means inhibition above about 30%;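 further: 0% = DMSO wells and 100% = wells lacking the enzyme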
BoNT A protease: blocks Botulinum neurotoxin A light chain protease; actives 0.17% (n = 360,000); multiplex microsphere protease substrate cleavage, flow cytometry; inhibition, % at 10 µM; in the data active means inhibition above about 30%; inconclusive means no clear call, values can overlap the other calls; further: plate controls were buffer without enzyme for full effect and enzyme alone for no effect
Anthrax LF inh2: blocks Bacillus anthracis lethal factor protease | P15917 | multiplex microsphere protease cleavage assay, LF | inhibition, % at 10 µM | actives 0.12% (n = 360,000) | AID 588501; in the data active means inhibition above about 30%; inconclusive means no clear call, values can overlap the other calls; further: plate controls were buffer without enzyme for full effect and enzyme alone for no effect
BoNT F protease: blocks Botulinum neurotoxin F light chain protease; actives 0.22% (n = 360,000); Multiplex microsphere protease cleavage assay, flow cytometry; inhibition, % at 10 µM; in the data active means inhibition above about 35%, passing the limit was not always enough; inconclusive means no clear call, values can overlap the other calls; further: plate controls were buffer without enzyme for full effect and enzyme alone for no effect
Mtb FBA confirm: confirmation of M. tuberculosis fructose-bisphosphate aldolase inhibitors. shares compounds with Mtb FBA inh. purified M. tuberculosis FBA, fluorescence read-out. inhibition, % at 1 µM. actives 78% (n = 5,600). AID 651616;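 further: 0% = vehicle wells and 100% = reference inhibitor wells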
GDH-TPI counter-2: inhibits GDH-TPI coupling enzymes, flagging Mtb FBA hits. shares compounds with Mtb FBA inh. GDH-TPI coupled enzyme counterscreen, fluorescence. inhibition, % at 1 µM. actives 81% (n = 5,600). AID 652141; in the data active means inhibition above about 10%
GDH-TPI DR: inhibits GDH-TPI coupling enzymes in dose response; shares compounds with Mtb FBA inh; GDH-TPI coupled enzyme assay, fluorescence, artifact counterscreen; IC50, µM; actives 79% (n = 170); AID 652145; call rule not given here
The depositor's hits bear a star; ? = inconclusive; nt = no result given; + = active, no number. Rows were chosen to be rich in hits. Some 6.7% of all compounds tested hit in one or more screens of this group. Unless noted, no stated cut-off is given here; in the data, active means inhibition above about 27%; inactive means the rest.

SMILES | Mtb FBA inh | Autofluor counter | GDH-TPI counter-1 | BoNT A protease | Anthrax LF inh2 | BoNT F protease | Mtb FBA confirm | GDH-TPI counter-2 | others
CCCC(Oc1ccc(Br)cc1)c1nc2c3cc(OC)c(OC)cc3nc(=S)n2[nH]1 (stereo unspecified) | -2 | 2447 | 6 | 1 | 2 | -2 | nt | nt
CC(Oc1ccc2c3c(c(=O)oc2c1)CCCC3)C(=O)NCCN1CCOCC1 (stereo unspecified) | 51* | 4177 | 12 | 0 | -2 | 4 | 76* | 61*
O=C(O)CCN1C(=O)c2ccc(NC(=O)Cc3ccc(Cl)cc3)cc2C1=O | 31* | 4318 | 6 | 0 | -9 | -5 | 167* | 154*
FC(F)(F)c1cc(-c2ccco2)nc2ncnn12 | 27* | 11080 | 17 | 0 | 2 | -3 | 75* | 57*
Nc1ccc(-c2cc(-c3ccc(N)cc3)nc(-c3ccccc3)n2)cc1 | 39* | 9944 | 18 | -1 | -8 | -8 | 54* | 28*
CC(C)CC1=C/C(=C/c2ccc(-c3ccccc3)o2)C(=O)O1 | 10 | 3120 | 12 | 11 | 6 | 10 | nt | nt
Cc1csc(NC(=O)c2cc3c(s2)-c2ccccc2OC3)n1 | 39* | 5374 | 19 | 1 | -1 | -4 | 123* | 102*
COc1ccc(/C=N/NC(=O)C2C3CCCCC32C)cc1OC (stereo unspecified) | 2 | 4562 | 0 | -1 | -8 | 2 | nt | nt
CCC(CC)c1nc(C#N)c(NCc2ccccc2)o1 | 2 | 2558 | 4 | -1 | -1 | -2 | nt | nt
Cc1cccn2c(=O)c3cc(C(=O)NCc4ccc(F)cc4)c(=N)n(CCCN4CCOCC4)c3nc12 | 80* | 4975 | 9 | -2 | -3 | -5 | 81* | 82*
CCCn1nc2cc(C(=O)NCc3ccc(OC)cc3)ccc2c1OCC | 48* | 4289 | 3 | 0 | 0 | -6 | 60* | 32*
C=COC(=O)CSc1nc(-c2cccs2)ccc1C#N | 30* | 10879 | 16 | 13 | 8 | -3 | 71* | 53*
Cc1onc(-c2c(F)cccc2Cl)c1C(=O)NC1CC1 | 3 | 5689 | 14 | -1 | -3 | -8 | nt | nt
C(=C\c1ccccc1)/CSc1nnc(-c2ccncc2)n1Cc1ccco1 | -2 | 2992 | 12 | 0 | -1 | -3 | nt | nt
Cc1ccc(S(=O)(=O)NC2CCCCC2)cc1C(=O)N1CCC(C(N)=O)CC1 | -3 | 6046 | -2 | 1 | -4 | 2 | nt | nt
O=c1oc2ccccc2n1CCn1c2ccccc2c2nc3ccccc3nc21 | 2 | 3091 | 11 | 3 | 3 | -3 | nt | nt
O=S(=O)(CCSc1nc2ccccc2o1)c1nc2ccccc2s1 | 0 | 5402 | 13 | 0 | -4 | 6 | nt | nt
Cc1ccc(NC(=O)c2ccccc2F)c(NC(=O)c2ccccc2F)c1 | 1 | 3319 | -2 | -2 | 11 | 8 | nt | nt
CC(C)NC(=O)COc1ccc2c(c1)C(=O)CC(C)(C)O2 | 71* | 4653 | 9 | 0 | 0 | 4 | + | 186*
COc1ccc(CC(NC(C)=O)C(=O)N2CCN(C(=O)Nc3cccc(F)c3)CC2)cc1OC (stereo unspecified) | 1 | 3175 | 1 | -2 | 0 | -2 | nt | nt
Cc1cccc(NC(=O)NC(C)C(c2cccs2)N2CCOCC2)c1 (stereo unspecified) | -2 | 4459 | -6 | 0 | 9 | -12 | nt | nt
CCOc1ccc(-c2nc3n(c(=O)c2C#N)CCS3)cc1 | 32* | 2722 | 16 | 0 | -1 | -4 | 71* | 62*
CCCCn1nc2cc(C(=O)NCc3ccc4c(c3)OCO4)ccc2c1OCC | 34* | 5488 | -1 | -1 | -2 | -3 | 176* | 141*
Cc1cccc(C=Nc2ccccc2C(N)=O)c1 | 36* | 24521* | 2 | -4 | -6 | -5 | 140* | 101*
Cc1c(NCc2cccnc2)cccc1C(=O)O | 100* | 3165 | -2 | -4 | 4 | 18 | 112* | 100*
SMILES | Mtb FBA inh | Autofluor counter | GDH-TPI counter-1 | BoNT A protease | Anthrax LF inh2 | BoNT F protease | Mtb FBA confirm | GDH-TPI counter-2 | others
Cc1ccc(N2C(=NC(=O)c3ccccc3)SC3CS(=O)(=O)CC32)cc1 (stereo unspecified) | 3 | 4762 | 1 | -2 | 2 | -2 | nt | nt
CCc1cc(=O)oc2cc(C)cc(OCC(=O)NC3CC3)c12 | 65* | 4478 | 9 | -1 | -3 | 3 | 21 | 22*
C=CCNC(=O)c1cc2cccc(OC)c2oc1=O | 2 | 4304 | 8 | 0 | -2 | -2 | nt | nt
O=C(Nc1ccc2c(c1)OCCO2)c1cccs1 | 38* | 1990 | 13 | 0 | 0 | -2 | 12 | 10 | GDH-TPI DR=>10
O=c1[nH]c2c(=O)[nH]cnc2nc1-c1ccccc1 | 74* | 3442 | 3 | ? | -4 | ? | 56* | 42*
Cc1ccc(Cl)cc1N1CCN(S(=O)(=O)c2c(C)noc2C)CC1 | 1 | 4979 | 3 | 1 | 0 | -3 | nt | nt
O=c1cc(-c2ccco2)oc2ccccc12 | 86* | 4153 | 28 | 0 | 4 | -6 | 7 | 2
COc1cc(/C=N/c2oc(-c3ccccc3)cc2C#N)ccc1O | 47* | 10037 | 48* | -1 | -2 | -6 | + | +
Cc1cc(C)nc(NS(=O)(=O)c2ccc(Br)cc2)n1 | -10 | 4064 | -4 | 1 | 5 | -1 | nt | nt
Cn1c(=O)c2c(nc(NCc3ccco3)n2CCc2ccccc2)n(C)c1=O | 0 | 2986 | -8 | 1 | -2 | -3 | nt | nt
CCOC(=O)c1sc2nc(C)cc(C)c2c1N | 36* | 15661 | 23 | 1 | 1 | -4 | 65* | 56*
O=[N+]([O-])c1ccc(-c2ccc(C=Nc3cccc4ccccc34)o2)cc1 | 71* | 9949 | 33* | 2 | -6 | -3 | 12 | -4 | GDH-TPI DR=>10
CCCCCCSc1cccc(-c2nc3cc(C)ccn3c2NCc2ccccc2)c1 | 28* | 3049 | 19 | -1 | -12 | -15 | 122* | 104*
COCCCNC(=O)/C(C#N)=C/c1c(N2CCN(C)CC2)nc2c(C)cccn2c1=O | 92* | 4019 | 1 | 4 | -6 | -1 | 56* | 44*

Screening data as filed in PubChem.
